# Shown are actives, neighbours in structure and some others; about 2.9% of the full set was active somewhere.
# Pf gamet viab: late stage P. falciparum gametocyte viability inhibitors, primary screen, ATP luminescence, HTS; P. falciparum stage V gametocytes, 24 h; inhibition, % at 10.9 µM; hit rate 0.065% among 150,000;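 active means inhibition above the mean plus 3 SD of compounds within the control limits, set per campaign, cut at about 38% in these data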
# Mcl1 Noxa PPI: Mcl-1/Noxa binding inhibitors, primary screen, biochemical, TR-FRET, 1536-well | TR-FRET Mcl-1/Noxa peptide binding, 2 h | inhibition, % at 21.7 µM | hit rate 1.5% among 220,000;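 active means compounds that cut the protein-peptide binding signal by more than 50% relative to plate controls in a single-dose test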;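 further: His-tagged Mcl-1 with rhodamine Noxa BH3 peptide and terbium anti-His antibody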
# Target sequence (Q07820 whole entry, looked up): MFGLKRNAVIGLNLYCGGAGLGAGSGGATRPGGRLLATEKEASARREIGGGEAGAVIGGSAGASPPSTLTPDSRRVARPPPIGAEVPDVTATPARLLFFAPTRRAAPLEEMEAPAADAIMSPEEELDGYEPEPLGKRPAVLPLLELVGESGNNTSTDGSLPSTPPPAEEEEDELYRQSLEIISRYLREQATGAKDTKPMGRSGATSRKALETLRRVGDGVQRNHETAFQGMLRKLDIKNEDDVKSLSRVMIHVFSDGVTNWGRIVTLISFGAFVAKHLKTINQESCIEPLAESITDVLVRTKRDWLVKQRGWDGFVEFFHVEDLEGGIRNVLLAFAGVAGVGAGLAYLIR
# Mcl1-Bid inh: Mcl-1/Bid binding inhibitors, primary screen, biochemical, TR-FRET, 1536-well. Induced myeloid leukemia cell differentiation protein Mcl-1 (Homo sapiens), Q07820. TR-FRET Mcl-1/Bid-Dy647 peptide binding. inhibition, % at 21.7 µM. hit rate 0.97% among 220,000. AID 1021, 2008;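 active means compounds that cut the binding signal by more than half at the single screening dose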;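 further: His-tagged Mcl-1 with europium anti-His antibody binding Bid BH3 peptide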
# Bim-Mcl-1: inhibitors of Bim peptide binding to Mcl-1, primary screen, biochemical, bead-based flow cytometry, multiplex | Induced myeloid leukemia cell differentiation protein Mcl-1 (Homo sapiens), Q07820 | Bim peptide-Mcl-1 binding | inhibition, % at 10 µM | hit rate 0.1% among 190,000; in the data active means inhibition above about 40%
# 14-3-3 Bad inh: inhibitors of 14-3-3 zeta/Bad binding, primary screen, biochemical, TR-FRET, bovine 14-3-3 zeta; 14-3-3 protein zeta/delta (Bos taurus), P63103; hit rate 0.71% among 220,000; inhibition, % at 21.7 µM; TR-FRET 14-3-3zeta/Dy647-pBad peptide displacement, 1 h;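 active means inhibition above about 70%, limit read from the data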
# Hck Nef HTS: inhibitors of Nef-activated human Hck kinase, primary screen, biochemical, Z-Lyte FRET, 384-well, Hck-YEEI. Tyrosine-protein kinase HCK (Homo sapiens), P08631. Recombinant Hck-YEEI plus Nef, Z-Lyte FRET kinase assay. inhibition, % at 20 µM. hit rate 0.68% among 220,000. AID 463187, 2010;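 active means Hck-Nef kinase inhibition above about 50%, limit read from the data; inactive means inhibition below that limit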
# Numbers stand for hits; n = inactive; x = no result shown.
SMILES,Pf gamet viab,Mcl1 Noxa PPI,Mcl1-Bid inh,Bim-Mcl-1,14-3-3 Bad inh,Hck Nef HTS
N/C(=N\OC(=O)Cc1cccc2ccccc12)c1ccccn1,x,n,n,n,n,n
N=C(N)SCc1cn(-c2ccccc2)nc1-c1ccc(Br)cc1,n,n,n,n,75,n
CCOC(=O)Cc1csc(NC(=O)Cc2ccc(Br)cc2)n1,n,n,n,x,n,n
S=c1[nH]nc(Cc2cccs2)n1-c1cccc2ccccc12,x,n,n,n,n,n
CC1CCN(C2(O)C(=O)Nc3ccc(Br)cc32)CC1 (centres undefined),n,n,n,93,83,n
CC(/C=C1\SC(=S)N(CCCC(=O)Nc2ccc(C(=O)O)cc2)C1=O)=C\c1ccccc1,n,52.5,n,n,n,n
O=c1cc(Cc2nnc(SCc3ccccc3)n2-c2ccc(Cl)cc2)[nH]c(=O)[nH]1,n,n,n,n,n,n
CN(C)S(=O)(=O)c1cccc(-c2nn(-c3ccccc3)cc2/C=C(\C#N)c2nc3ccccc3[nH]2)c1,x,n,n,n,n,n
CC(NC(=O)CN1CCN(c2ncccn2)CC1)c1ccc(F)cc1 (centres undefined),x,n,n,n,n,n
O=C(Cc1ccc([N+](=O)[O-])cc1)NCc1ccccn1,n,69,n,n,n,n
O=C(CSc1nc2ccccc2o1)Nc1ccccc1N1CCCCCC1,n,n,n,n,n,n
O=C(O)/C(=C\c1ccccc1Cl)c1ccc(S(=O)(=O)N2CCCCC2)s1,n,62,n,n,n,n
NC(=O)C1(c2ccccc2)CCC(=O)N1c1ccccc1 (centres undefined),n,n,n,x,n,n
COc1ccc(Cl)cc1NC(=O)CN(C1CCCCC1)S(C)(=O)=O,x,68,n,n,n,n
O=C(O)c1ccc2c(=O)n3cc(C(=O)c4ccccc4O)cc(Cl)c3nc2c1,n,60,n,x,n,n
Cc1ccc(OCC(=O)NC(=S)Nc2cccc(NC(=O)c3ccccc3)c2)cc1,x,n,n,n,n,n
Cc1ccc(-c2nc3ccccc3s2)cc1NC(=S)NC(=O)c1ccccc1,x,n,n,n,n,n
CCOC(=O)c1c(CN2CCN(C)CC2)oc2ccc(O)cc12,n,n,n,n,75,n
CCc1nc(N2CCCCC2)c2oc3ccccc3c2n1,n,n,n,n,n,n
Cc1cc(/C=C(/C#N)c2nc3ccccc3[nH]2)c(C)n1-c1cc(C(=O)O)cc(C(=O)O)c1,n,51.5,n,n,n,n
COc1ccc(NC(=O)NCCCN2CCN(c3cc(C)ccc3C)CC2)cc1,x,54.8,n,n,n,n
CN1C=C/C(=C\c2cc[n+](C)c3ccccc23)c2ccccc21,n,85,n,n,n,n
CC1(c2ccc(Cl)cc2Cl)OCC(Cn2ccnc2)O1 (centres undefined),n,n,80,n,n,n
Cc1cccc(N2CCN(S(=O)(=O)c3ccc4c(c3)n(C)c(=O)c(=O)n4C)CC2C)c1 (centres undefined),n,n,56,n,n,n
Cc1ccc(C(=O)Oc2ccc(-c3nccc(-c4ccccn4)n3)cc2)cc1,n,n,55,n,n,n
SMILES,Pf gamet viab,Mcl1 Noxa PPI,Mcl1-Bid inh,Bim-Mcl-1,14-3-3 Bad inh,Hck Nef HTS
COc1ccccc1N1CCN(CCCCOc2cccc3ccccc23)CC1,n,n,n,n,n,n
O=C(c1ccccc1NS(=O)(=O)c1ccc2c(c1)OCCO2)N1CCOCC1,n,n,n,n,n,n
COCCNC(=O)c1cc(Sc2nnc(C)s2)nc2ccccc12,x,n,n,x,n,n
Cc1cccc(C)c1NC(=S)Nc1c(C)n(C)n(-c2ccccc2)c1=O,n,n,n,n,n,n
COc1ccc(Nc2ccc(S(=O)(=O)N3CCCCC3)cc2[N+](=O)[O-])cc1,n,n,n,n,85.4,n
Cc1ccc(C(=O)N/C(=C\c2ccc(C(C)C)cc2)C(=O)NCCCN2CCOCC2)cc1,n,51.1,n,n,n,n
Cc1cccc(-n2c(N)c(C(=O)NCCN3CCOCC3)c3nc4ccccc4nc32)c1,x,n,n,n,70.7,n
O=C(O)c1cccn2c(=O)c3ccccc3nc12,x,n,n,n,n,n
O=C(c1ccco1)N1CCN(Cc2cccc(F)c2)CC1,x,n,n,n,73.5,n
Cc1cc(C)cc(-n2cccc2/C=C2/C(=N)N3C(=NC2=O)SN=C3S(C)(=O)=O)c1,n,n,n,n,n,n
Cc1oc(C2CC2)cc1C(=O)O,n,n,n,n,n,n

# Screening data (PubChem BioAssay)
